Hit rate of the full screen: of about 330,000 compounds, about 40 (0.01%) were called active. Where a call stands in place of a potency, no number is given. The sample holds actives, similar compounds and a random draw of the others, so the mix is not that of the screen. Calls come from the whole dose curve; as a rule, active = well fitted inhibition curve with a large enough effect; inconclusive = small, poorly fitted or top-dose-only effect, or effect the other way; inactive = flat fitted curve, though single readings scatter.

This passage reports activity change, negative = inhibition and Potency results from PubChem BioAssay AID463254 (National Center for Advancing Translational Sciences (NCATS), 2010).
Potency is the fitted concentration of half-maximal effect.

Ubiquitin carboxyl-terminal hydrolase 2 (Homo sapiens), sequence (O75604 whole entry, looked up): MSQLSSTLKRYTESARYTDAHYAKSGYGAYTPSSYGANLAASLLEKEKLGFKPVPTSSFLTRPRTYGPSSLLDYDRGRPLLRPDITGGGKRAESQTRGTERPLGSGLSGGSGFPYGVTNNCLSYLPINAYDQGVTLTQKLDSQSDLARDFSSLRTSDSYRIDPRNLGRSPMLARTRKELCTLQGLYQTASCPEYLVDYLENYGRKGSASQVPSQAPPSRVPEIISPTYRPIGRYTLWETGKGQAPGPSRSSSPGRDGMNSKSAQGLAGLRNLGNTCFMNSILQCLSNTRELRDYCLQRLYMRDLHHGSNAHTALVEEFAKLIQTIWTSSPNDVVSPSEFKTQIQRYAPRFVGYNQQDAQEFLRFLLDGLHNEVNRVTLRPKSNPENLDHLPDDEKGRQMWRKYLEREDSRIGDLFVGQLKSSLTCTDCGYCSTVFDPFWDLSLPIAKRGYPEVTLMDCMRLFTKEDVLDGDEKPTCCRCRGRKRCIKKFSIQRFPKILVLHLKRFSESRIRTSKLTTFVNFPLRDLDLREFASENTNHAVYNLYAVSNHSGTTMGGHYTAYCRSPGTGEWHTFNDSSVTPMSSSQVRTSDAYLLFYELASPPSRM

This experiment has as its target Ubiquitin carboxyl-terminal hydrolase 2 (Homo sapiens) (UniProt O75604). Kind of experiment: qHTS Assay for Inhibitors of Ubiquitin-specific Protease USP2a Using CHOP2 as the Reporter. The note with it: USP2 core, Ub-CHOP2 coupled fluorogenic reporter, 485/531; series mostly up to 38.3 µM. From the text:
NIH Molecular Libraries Screening Centers Network [MLSCN] NIH Chemical Genomics Center [NCGC] MLSCN Grant: XO1-MH079852-01 PI Name: Nicholson, Ben. Progenra Inc, Malvern, PA NCGC Assay Overview: Homeostasis of cellular proteins is maintained through a combination of synthesis and degradation. The pathway that accounts for the majority of protein degradation is the ubiquitin-proteasomal pathway. Ubiquitin (Ub) is highly conserved in all cells and the generation of a multi-Ub chain typically targets proteins for degradation by the proteasome. However, ubiquitination is highly reversible and dynamic. Deubiquitination, the reverse process, is catalyzed through the action of enzymes referred to as isopeptidases or deubiquitinating enzymes (DUBs). This group of enzymes is collectively responsible for maintaining adequate pools of free ubiquitin and regulating the ubiquitination status of cellular proteins. The class of DUBs referred to as the ubiquitin-specific proteases (USP) family functions endoproteolytically to cleave Ub chains from a wide range of protein substrates. USP2a deubiquitinates fatty acid synthase (FASN) which has recently been identified as an emerging oncology target. To identify inhibitors of USP2a a cell-free assay was employed. […] The reporter enzyme chosen is an enterokinase called CHOP2, which is activated when the Ub is cleaved by USP2. The free and now activated reporter can subsequently act on its reporter substrate. Thus, this coupled assay gives a fluorescent read-out at excitation/emission wavelengths of 485/531. The assay was developed by Progenra, Inc. and has been licensed for sale by LifeSensors, Inc. as Ub-CHOP2-Reporter-Kit (#PR1101).
NCGC Assay Protocol Summary: The assay buffer, prepared fresh at the day of the assay, contains 20mM Tris-HCl pH 8.0, 2mM CaCl2, 2mM beta-Mercaptoethanol, 0.05% CHAPS. 3ul of 20nM (10nM final) USP2 core, which is stored on ice, is dispensed into a medium-binding black solid Kalypsys 1,536 well plate using the Kalypsys dispenser. The assay plate is then pinned with 23nL compound with the Kalypsys pintool in columns 5-48. The controls are pinned as follows: column 1 two-fold dilutions of 2M NEM in duplicate; column 2 2M NEM (final concentration 38.2mM); column 3&4 DMSO. The assay plate is incubated at RT for 30min. Subsequently, 1.5uL of 100nM (25nM final) Ub-CHOP2 and 1.5uL of 100nM (25nM final) Reporter Substrate (both stored on ice and protected from light) were dispensed into the plate using the Kalypsys dispenser. Plates were read after 60min RT incubation on a ViewLux (Perkin Elmer) plate reader using the following wavelengths Ex 485nm /Em 531nm. Data were normalized to the to AC100 inhibition (NEM). Concentration-response curves were fitted to the normalized data and the concentration-response curves were then classified based on curve quality (r2), response magnitude and degree of measured activity. The time zero reading was used to flag fluorescence artifacts. Keywords: ubiquitination, deubiquitination, proteases, profluorescent, MLSMR, MLPCN, NIH Roadmap, qHTS, NCGC
For orientation: In qHTS, concentration-response curves come from the screen itself.
`O=C(COC(=O)c1ccc(F)cc1F)Nc1ncccn1`: the activity change, negative = inhibition entry is “inactive”.
With `CCCCCCCCn1c2c(c(=N)c3c1CCC3)CCCC2`, the activity change, negative = inhibition entry is “inactive”.
As to `CO[C@H]1[C@@H]2C=CO[C@@H](O[C@H]3O[C@@H](CO)[C@H](O)[C@@H](O)[C@@H]3O)[C@@H]2[C@@]2(CO)O[C@@H]12`, the activity change, negative = inhibition entry is “inactive”.
For the molecule `O=C1C=CC(=O)N1c1ccc(N2CCCCC2)cc1`, the activity change, negative = inhibition result was “inactive”.
In the case of `CSc1nc(-c2ccco2)nn1C(=O)c1ccccc1Cl`, the activity change, negative = inhibition entry was “inactive”.
Turning to `COc1cc(N/C=C2\CC(=O)NC(C)=C2C#N)cc(OC)c1OC`, the activity change, negative = inhibition result was “inactive”.
The same measure, in the same setting: the same measure for `CSc1ccc(NC(=O)N2CC(C)OC(C)C2)cc1` (stereo not drawn): “inactive”; for `CC(C)(C)n1ncc2c(=O)n(Cc3ccc(Cl)cc3)cnc21`: “inactive”.
For the molecule `Cc1ccc(C2=NN(C(=O)CSc3nc(N)cc(N)n3)C(c3ccco3)C2)cc1` (stereo not drawn), the activity change, negative = inhibition entry was “inactive”.
The same measure, in the same setting: in the case of `COC(=O)c1cccc([N+](=O)[O-])c1CS(=O)(=O)c1ccc(C)cc1` it was “inactive”.
The same measure, in the same setting: the same measure for `CCCOc1ccc(CN(CCO)CCO)cc1C(=O)OC`: “inactive”; for `O=C1OC2(CCCCC2)CC2=C1C1O[C@](c3ccsc3)(Cc3ccccc31)O2`: -1.62% [at 7.66 µM] (inactive); for `O=C(NC(=S)Nc1cccc(-c2ccc(CO)o2)c1)c1cccs1`: “inactive”.
Consider `COc1ccc(OC)c(-n2cc3c(=O)n(C)c(=O)n(C)c3c2)c1`, for which the activity change, negative = inhibition result is “inactive”.
As to `Cc1ccc(-n2c(SCC(=O)N3CCC(C(=O)O)CC3)nc3ccccc3c2=O)cc1C`, the activity change, negative = inhibition result is “inactive”.
On to `CCCC(C)C(=O)NCc1ccncc1` (stereo not drawn), for which the activity change, negative = inhibition result is “inactive”.
Same read-out and setting: the same measure for `O=[N+]([O-])c1cc([N+](=O)[O-])c2cccnc2c1O`: “inactive”; for `COc1ccc(NC(=O)CN2C(=O)C(c3ccccc3)=NC23CCCCCC3)cc1OC`: “inactive”; for `CCOC(=O)C1(CCOc2ccccc2)CCN(Cc2ccc(C#CCCO)cc2)CC1`: “inactive”.
On the same count and under the same terms, the same measure for `Cc1ccc(NC(=O)Cn2cnc3c(OCc4ccccc4)ncnc32)cc1C`: “inactive”; for `CC(=O)c1c(OCC(=O)N(C)C2CCCCC2)ccc2c(C)cc(=O)oc12`: “inactive”.
For the molecule `CCOc1nc(OCC)nc(-n2cc(-c3ccccc3)nn2)n1`, the activity change, negative = inhibition entry is “inactive”.
`CCOCCOCCC(C(=O)O)P(=O)(c1ccccc1)c1ccccc1` (stereo not drawn): the activity change, negative = inhibition entry is “inactive”.
The same measure, in the same setting: in the case of `CCC(C)n1c(-c2cc(OC)c(OC)c(OC)c2)nc2nc3ccccc3nc21` (stereo not drawn) it was “inactive”.
`Cc1cc(C)c(NC(=O)CSc2nc3ccncc3[nH]2)c(C)c1`: the activity change, negative = inhibition result was “inactive”.
Take `Cc1cccc(OCC(O)CN2CCN(CCN3C(=O)c4cccc5cccc(c45)C3=O)CC2)c1C` (stereo not drawn): the activity change, negative = inhibition entry is “inactive”.
Consider `COc1ccc(CCOC(=O)CNC(=O)c2ccc(Cl)cc2Cl)cc1`, for which the activity change, negative = inhibition entry is “inactive”.
`COC(c1ccccc1)(c1ccccc1)C(Oc1nc(C)cc(C)n1)C(=O)O` (stereo not drawn): the activity change, negative = inhibition entry is “inactive”.
Take `Cc1cc2c(c(=O)n1Cc1ccccc1)C1O[C@](CCCCN3C(=O)c4ccccc4C3=O)(Cc3ccccc31)O2`: the activity change, negative = inhibition was -1.2% [at 7.66 µM] (inactive).
With `CC(C)OC(=O)C(C#N)c1nc2ccccc2nc1N1CCN(Cc2ccc3c(c2)OCO3)CC1` (stereo not drawn), the activity change, negative = inhibition entry was “inactive”.
The same measure, in the same setting: the same measure for `CCOc1ccc(NC(=O)CCNC(=O)c2ccc(Br)cc2)cc1`: “inactive”.
For `CC(C)(C)[Si](OCC[C@@H]1C[C@@]1(C)[C@@H](NP(=O)(c1ccccc1)c1ccccc1)c1ccccc1)(c1ccccc1)c1ccccc1`, the activity change, negative = inhibition result is “inactive”.
Regarding `Cc1ccc(C2NC(C(=O)O)CS2)cc1` (stereo not drawn), the activity change, negative = inhibition entry was “inactive”.
On the same count and under the same terms, in the case of `COc1ccc2nc(NC3=NCN(CC4CCCO4)CN3)nc(C)c2c1` (stereo not drawn) it was “inactive”.
Consider `CCOC(=O)C(CC)/C(C)=N\NC(=O)c1cccc(C)c1` (stereo not drawn), for which the activity change, negative = inhibition result is “inactive”.
The same measure, in the same setting: the same measure for `CC1O[C@H](OC2C(COC3OC(CO)C(O)[C@H](O)C3O)OC(OC3CC[C@]4(C)C(CC[C@@]5(C)[C@@H]4C=C[C@]46OC[C@@]7(CCC(C)(C)C[C@H]74)C(O)C[C@@]56C)C3(C)C)C(O)C2O)C(O)C(O)C1O` (stereo partly drawn): “inactive”; for `CC(C)Cc1nn2c(=O)cc(O)nc2s1`: “inactive”; for `Cc1c(-c2nn(C)c(=O)c3ccccc23)oc2ccc(F)cc2c1=O`: “inactive”.
As to `CCCCOC(=O)c1ccc(NC(c2ccc(C)cc2)P(=O)(OC)OC)cc1` (stereo not drawn), the activity change, negative = inhibition entry was “inactive”.
The same measure, in the same setting: in the case of `COc1ccc(/C=C/C(=O)c2ccc(NS(=O)(=O)c3ccc(C)cc3)cc2)cc1O` it was “inactive”; in that of `CC(C)C1N=C2c3ccccc3N=C(SCC(=O)c3ccc(O)c(O)c3)N2C1=O` (stereo not drawn), “inactive”.
With `CC(C)CN(C(=O)CSc1nncn1C)C1CCS(=O)(=O)C1` (stereo not drawn), the activity change, negative = inhibition entry was “inactive”.
With `C#CCOCCOCCOCCNc1nc(N2CCN(C(=O)CCCCCCCCCCNC(=O)[C@H]([C@@H](C)CC)n3cc(CCCCN=C(N)N)nn3)CC2)nc(N2CCN(C(=O)CCCCCCCCCCNC(=O)[C@H](CO)n3cc(CCCSC)nn3)CC2)n1`, the Potency was 6.31 µM (active).
`O=[N+]([O-])C(=c1ccc2c(c1)N1C3=C(CCCC3)CC3CCCCC31N=2)[N+](=O)[O-]` (stereo not drawn): the activity change, negative = inhibition result was “inactive”.
Same read-out and setting: in the case of `CCCCN(CCCC)CCCNC(=O)CN1C(=O)COc2ccc(S(=O)(=O)N3CCC(C)CC3)cc21` it was “inactive”.
With `CCOC(=O)c1c(NC(=O)CCCN2CCOCC2)sc2c1CC(C)(C)OC2`, the activity change, negative = inhibition entry is “inactive”.
Consider `COc1cccc(CNC(=O)COc2cc(O)c3c(c2)OC(C)(C)CC3=O)c1`, for which the activity change, negative = inhibition result was “inactive”.
Consider `O=C(CC1SC(=Nc2ccccc2)N(Cc2ccccn2)C1=O)Nc1cccc(Cl)c1` (stereo not drawn), for which the activity change, negative = inhibition result is “inactive”.
